From PubChem BioAssay
The list is not random: actives were taken first. Their share in the collection is about 1.7%.
GLP-1R agonist = qHTS of GLP-1 Receptor Agonists. Glucagon-like peptide 1 receptor (Homo sapiens), P43220. HEK293 GLP-1R CRE-luciferase, luminescence, 4-6 h; cells express a hypersensitive GLP-1R form. Potency, µM (top dose mostly 45.6 µM), most hits filed as activators. 380,000 tested, 0.007% active. AID 624172, 2012
Target sequence (P43220 whole entry, looked up): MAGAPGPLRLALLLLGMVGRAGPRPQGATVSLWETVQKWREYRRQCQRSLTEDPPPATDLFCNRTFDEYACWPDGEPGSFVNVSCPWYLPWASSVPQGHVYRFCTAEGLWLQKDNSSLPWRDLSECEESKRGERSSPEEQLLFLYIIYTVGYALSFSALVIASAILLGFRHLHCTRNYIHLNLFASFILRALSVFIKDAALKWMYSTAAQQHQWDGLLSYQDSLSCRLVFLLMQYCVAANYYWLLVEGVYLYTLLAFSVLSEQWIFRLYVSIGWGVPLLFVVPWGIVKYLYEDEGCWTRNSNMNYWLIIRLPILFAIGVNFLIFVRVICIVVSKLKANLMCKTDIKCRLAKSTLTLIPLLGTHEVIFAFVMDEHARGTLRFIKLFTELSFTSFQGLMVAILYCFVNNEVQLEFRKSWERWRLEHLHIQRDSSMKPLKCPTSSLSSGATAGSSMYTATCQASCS
GLP1R inv ag = qHTS of GLP-1 Receptor Inverse Agonists (Inhibition Mode). 410,000 tested, 1.6% active. AID 624417, 2012. Potency, µM (series often up to 38.3 µM), hits mostly inhibitors. HEK293 GLP-1R CRE-luciferase, luminescence, 24 h; GLP-1R form is constitutively active; further: nearly all actives have a fitted effect of over 55% in size
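Inverse agonists were sought by their lowering of basal cAMP reporter luciferase output in HEK293 cells stably carrying constitutively active human GLP-1R, after 24 h compound treatment.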
GLP1R cytotox = qHTS of GLP-1 Receptor Inverse Agonists: Cytotox Screen | HEK293 cAMP-luciferase reporter cells, luminescence, 24 h | Potency, µM (top dose mostly 38.3 µM), actives largely listed as inhibitors | 410,000 tested, 0.13% active | AID 624418, 2012;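 further: loss of luciferase light is scored as toxicity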
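Quantitative HTS format, 1536 wells, 200 cells/uL seeded. Compounds: 23 nL, 24 h, 37 °C. Detection: luciferase reagent, luminescence at 12 min RT; decreased signal taken as cytotoxic.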
Of the large screens only hits and unclear results are named; the others gave an inactive call. The call rests on the fitted dose curve; in most records, active means well fitted curve in the direction sought with a large enough effect; inconclusive means small, poorly fitted or top-dose-only effect, or another doubt; inactive means no such curve, though single readings can be large; an effect the other way counts as inactive or inconclusive.

CCOc1cc(N2CCOCC2)c(OCC)cc1NC(=O)Cn1cnnn1	none
COc1ccc(N2CCN(C(=O)Cc3ccc(S(=O)(=O)N4CCOCC4)s3)CC2)cc1	none
O=C(Nc1cccc(NC(=O)c2cc([N+](=O)[O-])ccc2Cl)n1)c1cc([N+](=O)[O-])ccc1Cl	GLP1R inv ag 4µM, GLP1R cytotox inconclusive
COc1cccc(OC)c1OCCCCCCN1CCN(C)CC1	none
CN1CCN(CCc2nc3cc(NC(=O)COc4ccc(Cl)cc4)ccc3n2C)CC1	GLP1R inv ag 10µM
Cc1cc2c(cc3c(SCc4ccc(Cl)cc4)nnc(C)n32)o1	GLP1R inv ag inconclusive (no result: GLP-1R agonist)
CCOc1cc(CNCc2ccncc2)cc(Br)c1OCc1ccc(F)cc1	GLP1R inv ag 10µM
CCN(CC)C(=O)C1=C(C)N(CCCOC)C(=O)C(CC(=O)NC(c2ccccc2)c2ccccc2)C1 (stereo not drawn)	none
Cc1ccc(/C=C/c2onc(C)c2S(=O)(=O)N2CCC(C(=O)N3CCN(C)CC3)CC2)cc1	GLP1R inv ag 6.3µM
Cc1ccc(OCCCCCN2CCOCC2)cc1	none
Cn1cc(C(=O)NCc2ccccc2)c(=O)c2cc(S(=O)(=O)N3CCCCCC3)ccc21	none (no result: GLP-1R agonist)
O=C(COc1ccc(F)cc1)Nc1ccc(S(=O)(=O)N(Cc2ccccc2)c2ccccc2)cc1	GLP1R inv ag inconclusive (no result: GLP-1R agonist)
CCOc1ccc2nc(NC(=S)N(C)C)sc2c1	GLP1R inv ag inconclusive, GLP1R cytotox inconclusive
COCc1cc(C)nc2sc(C(=O)Nc3cc(C)ccc3F)c(N)c12	none (no result: GLP-1R agonist)
O=C(Nc1cccc(S(=O)(=O)N2CCCCCC2)c1)C1CCN(C(=O)c2ccc(Cl)cc2)CC1	GLP1R inv ag 8.91µM
CSC1SCC2C(=O)N(C)C(C(C)C)C(=O)OCC(NC(=O)c3cnc4ccccc4n3)C(=O)NC(C)C(=O)N(C)C1C(=O)N(C)C(C(C)C)C(=O)OCC(NC(=O)c1cnc3ccccc3n1)C(=O)NC(C)C(=O)N2C (stereo not drawn)	GLP1R cytotox inconclusive
COc1cccc(OCC(=O)N(Cc2nc(-c3ccc(Cl)cc3)no2)C(C)C)c1	GLP1R inv ag inconclusive
Cc1ccc(NC(NC(=O)c2cccs2)C(Cl)(Cl)Cl)cc1C (stereo not drawn)	GLP1R inv ag 13µM
COCCNC(=S)N1CCN(c2nc(-c3ccccc3)cs2)CC1	none
Cc1ccc(CNC(C)(C)CO)cc1	none
CCc1ccc(CNC(=O)C(C)n2ccc3cc(S(=O)(=O)N4CCCCCC4)ccc32)cc1 (stereo not drawn)	GLP1R inv ag 10µM (no result: GLP-1R agonist)
CN(CCOc1ccc(Cl)cc1)C(=O)c1cccc(S(=O)(=O)N2CCN(c3ccc(F)cc3)CC2)c1	GLP1R inv ag 4µM
Cc1ccc(C)c(NC(=S)N/N=C2\CCc3ccccc32)c1	GLP1R inv ag inconclusive, GLP1R cytotox inconclusive
Cc1ccc(-c2csc(Nc3ccccn3)n2)cc1	GLP1R inv ag inconclusive
O=C(Nc1ccccc1C(=O)NC1CC1)c1ccccc1F	none
COc1cccc(-c2cc(C(=O)NCC3CCCO3)c3cc(C)cc(C)c3n2)c1 (stereo not drawn)	GLP1R inv ag inconclusive
COc1ccc(C(=O)NC(C(=O)N2CCN(C/C=C/c3ccccc3)CC2)C(C)C)cc1 (stereo not drawn)	none
Cc1ccccc1NC(=O)c1ccc2ccccc2c1	GLP1R inv ag inconclusive
Cc1nc(N2CCOCC2)nc(Oc2ccccc2)c1[N+](=O)[O-]	none
CN(C)CCCN(C(=O)c1cccs1)c1nc2ccc(F)cc2s1	GLP1R cytotox inconclusive (no result: GLP-1R agonist)
O=C(Nc1cccc(C(F)(F)F)c1)Nc1ccc2snnc2c1	GLP1R inv ag 11.2µM
CCN(CC)C(=O)C1CCN(S(=O)(=O)c2c(C)noc2/C=C/c2cccc(OC)c2)CC1	none (no result: GLP-1R agonist)
CC(C)C[C@H](NC(=O)c1[nH]cnc1C(=O)N[C@@H](Cc1ccccc1)C(=O)OC(C)(C)C)C(=O)OCc1ccccc1	GLP1R inv ag inconclusive
CN1CCN(c2ccc(NC(=O)CSc3nnnn3-c3ccccc3F)cc2)CC1	GLP1R inv ag 2.8µM
COC(=O)c1cn(NC(=O)c2cc([N+](=O)[O-])ccc2F)c(=O)c2ccccc12	GLP1R inv ag 1.6µM
CC(CNc1nc2ccc(Cl)cc2n2cnnc12)c1ccccc1 (stereo not drawn)	none
O=C(Nc1ccccc1C(=O)O)c1cc(S(=O)(=O)N2CCOCC2)c(Br)s1	none
CSc1cccc(CN2CCCC(CO)(Cc3cccc(Cl)c3)C2)c1 (stereo not drawn)	GLP1R inv ag inconclusive
CCN1CCN(CCC(=O)Nc2cc(C)ccc2C)CC1	none
Cc1cc(C)n(C(C)CC(=O)Nc2ccc(C)c(N(C)C)c2)n1 (stereo not drawn)	none (no result: GLP-1R agonist)
CCN(CC)CC(O)c1ccc2ccc3ccc(O)cc3c2c1 (stereo not drawn)	GLP1R inv ag 11µM, GLP1R cytotox inconclusive
c1cncc(-c2nc(N3CCOCC3)c3c4c(sc3n2)CCC4)c1	none
COc1nnc(-c2ccc(N3CCCCC3)c(NC(=O)c3ccc(C)cc3)c2)c2ccccc12	none
CCCCC1C(=O)NN(c2ccccc2)C1=O (stereo not drawn)	GLP1R inv ag 1.78µM
COc1ccc(C(=O)N/N=C/c2ccc(OC(=O)c3ccccc3)cc2)cc1	none
Cn1ccc(C(=O)N/N=C/c2ccncc2)n1	none
Cc1ccc(Nc2c(-c3ccccc3O)nc3cnccn23)cc1	GLP1R inv ag inconclusive, GLP1R cytotox inconclusive
CCN(CC)S(=O)(=O)c1ccc2c(c1)nc(CCC(=O)O)n2CC	none
Cn1c(N2CCN(C(c3ccccc3)c3ccccc3)CC2)nc2ccccc21	GLP1R inv ag inconclusive
O=C1C=C(N2CCCCC2)c2ccccc2C1=O	GLP1R inv ag inconclusive, GLP1R cytotox 10µM
CCCCn1nnc(NC(=O)COc2cc(C)ccc2C(C)C)n1	GLP1R inv ag 7.9µM
Cc1ccc(S(=O)(=O)CCC(=O)NCCC2=CCCCC2)cc1	none
COc1ccc(CC2(CO)CCN(S(=O)(=O)c3cccc4cccnc34)CC2)cc1	none
Cc1c(C(=O)O)nnn1-c1ccccc1	none
Cc1ccccc1Nc1nc2ccccc2s1	GLP1R inv ag 11µM
CC(C)(C)OC(=O)[C@H](Cc1ccccc1)NC(=O)c1nc[nH]c1C(=O)N1CCN(C(=O)OC(C)(C)C)CC1	GLP1R inv ag 4.47µM
CC(=O)c1sc(C(C)(C)C)cc1NC(=O)c1ccccc1C(=O)O	none
Cc1cc(-c2csc3ncnc(N4CCN(C)CC4)c23)cc(C)c1C	GLP1R inv ag inconclusive
COc1cc(OC)nc(Oc2ccccc2/C=N/O)n1	none
O=C(Nc1ccc(S(=O)(=O)N2CCCCC2)cc1)C1CCN(C(=O)c2ccco2)CC1	GLP1R inv ag inconclusive
COc1ccc(S(=O)(=O)Nc2cc3c4c(oc3c3ccccc23)CCCC4=O)cc1	GLP1R inv ag 5µM, GLP1R cytotox inconclusive
CC1C(=O)N(Cc2ccc([N+](=O)[O-])cc2)c2ccccc2N1C(=O)c1c(F)cccc1F (stereo not drawn)	GLP1R inv ag 10µM
